Drawing on PubChem BioAssay AID488905 (Broad Institute, 2010), this text covers outcome for seven compounds.

Results with a measured potency or affinity are listed apart. Records with an inconclusive call do not appear. Activity calls are given as the source filed them.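 The calls were made as follows: active = growth inhibition lowering dye signal, with fitted half-maximal dose at most ten times the top valid dose; inconclusive = flat curve inhibiting 30 to 70 percent, or unreliable fit; inactive = the rest, including effects in the opposite direction.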

A short description of the experiment: resistant Candida growth with fluconazole co-treatment – CaCi-8 strain, Alamar Blue, dry powder, set 3, dose response (AID 488905). Conditions: C. albicans CaCi-8 + fluconazole, 48 h; series mostly up to 26 µM. In general terms: The colour change of resazurin is a common sign of viable cells or microbes.
Consider `Cc1cccc(N2CCN(C(=O)c3ccc(Cl)cc3)CC2)n1`, for which the result was inactive.

On to `COc1cccnc1N1CCN(C(=O)c2ccc(Cl)cc2)CC1`, for which the outcome was inactive.

As for `O=C(c1ccc(Cl)cc1)N1CCN(c2cnccn2)CC1`, the result was inactive.

`Cn1ccnc1N1CCN(C(=O)c2ccc(Cl)cc2)CC1`: the result was inactive.

In the case of `O=C(c1ccccc1)N1CCN(c2ccccn2)CC1`, the result was inactive.

`O=C(c1ccc(Cl)cc1)N1CCN(c2cccc(C(F)(F)F)n2)CC1`: the outcome was inactive.

Take `COCCC(=O)N1CCN(c2ccccn2)CC1`: the result was inactive.
